# Several values for one entry are separate records, joined by “and”; a condition that tells them apart may be missing. Equal entries are not always repeated. Inconclusive results are not listed. The source holds several records for some structures; these can differ, active in one and inactive in another. Activity calls are given as the source filed them. Rule for the calls: active = hit-call score of the fitted dose curve at least 0.9, where 1 is the maximum; inconclusive = response in the unintended direction; inactive = score below 0.9.
# Key:
# [1] = molecular target: human CYP2J2, CYP2J2 (gene 1573) (UniProt P51589); test: NVS_ADME_hCYP2J2: NovaScreen (NVS) CYP450-related Enzyme Activity (ADME) Assay for human CYP2J2 (AID 2283106)
# In short: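 Cell-free assay of recombinant CYP2J2 with a fluorogenic substrate, read 1 h after dosing; loss of signal versus acetonitrile. Primary screen at 10 uM in duplicate, then concentration-response up to 20 uM for chemicals passing threshold (e.g., 30% inhibition).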
# [2] = molecular target: human CYP2D6, CYP2D6 (gene 1565) (UniProt P10635); test: NVS_ADME_hCYP2D6: NovaScreen (NVS) CYP450-related Enzyme Activity (ADME) Assay for human CYP2D6 (AID 2283107)
# Procedure: NVS_ADME_hCYP2D6 is a biochemical, single-readout assay that uses extracted gene-proteins from insect cells in a cell-free assay. Measurements were taken 1 hour after chemical dosing in a 96-well plate.NVS_ADME_hCYP2D6 is one of one assay component(s) measured or calculated from the NVS_ADME_hCYP2D6 assay. It is designed to make measurements of enzyme activity, a form of enzyme reporter, as detected with fluorescence intensity signals by Fluorescence technology.Data from the assay component NVS_ADME_hCYP2D6 was analyzed into 1 assay endpoint. This assay endpoint, NVS_ADME_hCYP2D6, was analyzed in the positive analysis fitting direction relative to Acetonitrile as the negative control and baseline of activity. Using a type of enzyme reporter, loss-of-signal activity can be used to understand changes in the enzymatic activity as they relate to the gene CYP2D6. Furthermore, this assay endpoint can be referred to as a primary readout, because this assay has produced multiple assay endpoints where this one serves a enzymatic activity function. To generalize the intended target to other relatable targets, this assay endpoint is annotated to the cyp intended target family, where the subfamily is xenobiotic metabolism.
# Binding assays used specific radioligands (tritiated, iodinated) with non-radioactive competitive displacement ligands in agonist or antagonist protocols (as indicated) and various reference compounds and inhibitors to titrate specific binding to receptors and transporters. Most enzyme assays (CYPs, kinases, phosphatases, proteases, HDACs) used recombinant protein and specific substrates (fluorescence mostly, some colorimetric and radioactive) and inhibitors, followed by a biochemical separation of substrate and product. All assays for the biochemical HTS were initially run in duplicate at a single concentration (10 uM for CYP450 assays and 25 uM for all others). […] Each assay was run with positive and negative controls, and concurrent controls on every plate. The follow-up (secondary) screen tested active chemical-pairs in concentration series, as well as a few additional assays not tested in the primary screen, some selected negative inactives, and several cases re-run in the concentration series for confirmatory purposes.
# [3] = molecular target: human CYP2C9, CYP2C9 (gene 1559) (UniProt P11712); test: NVS_ADME_hCYP2C9: NovaScreen (NVS) CYP450-related Enzyme Activity (ADME) Assay for human CYP2C9 (AID 2283108)
# In short: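 Fluorescence readout of CYP2C9 activity (SF9-expressed human enzyme) at 0.75 h. The primary screen used 10 uM in duplicate, with concentration-response follow-up for actives; acetonitrile was the negative control.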
# [4] = molecular target: Cytochrome P450 2C19 (Homo sapiens) (UniProt P33261); test: NVS_ADME_hCYP2C19: NovaScreen (NVS) CYP450-related Enzyme Activity (ADME) Assay for human CYP2C19 (AID 2283113);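 for AC50: potency for inhibition seen as loss of fluorescent signal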
# In short: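 Compounds first screened in duplicate at 10 uM, then confirmed in concentration series. Insect-cell-expressed human CYP2C19 turned over a fluorogenic substrate, and fluorescence was read after 1 h. Inhibition taken as signal loss relative to acetonitrile.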
# [5] = molecular target: rat CYP2A2, Cyp2a2 (gene 24895) (UniProt P15149); test: NVS_ADME_rCYP2A2: NovaScreen (NVS) CYP450-related Enzyme Activity (ADME) Assay for rat CYP2A2 (AID 2283116)
# In short: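 Cell-free recombinant rat CYP2A2 activity with fluorogenic substrate, fluorescence read 0.2 h after dosing. Chemicals screened at 10 uM in duplicate, hits then run in concentration-response up to 20 uM; signal loss versus acetonitrile baseline.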
# [6] = molecular target: rat CYP2C11, Cyp2c11 (gene 29277) (UniProt P08683); test: NVS_ADME_rCYP2C11: NovaScreen (NVS) CYP450-related Enzyme Activity (ADME) Assay for rat CYP2C11 (AID 2283118)
# In short: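 Cell-free recombinant rat enzyme with fluorescent substrate; readout 0.33 h after dosing, loss of signal versus acetonitrile control. Initial duplicate single-point at 10 uM; actives rerun in concentration series.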
# [7] = molecular target: rat CYP2C12, Cyp2c12 (gene 25011) (UniProt P11510); test: NVS_ADME_rCYP2C12: NovaScreen (NVS) CYP450-related Enzyme Activity (ADME) Assay for rat CYP2C12 (AID 2283119)
# In short: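 Cell-free recombinant rat CYP2C12 activity read by fluorescence 0.5 h after dosing; loss of signal versus acetonitrile control. Primary screen in duplicate at 10 uM; actives then run in concentration-response format.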
# [8] = molecular target: rat CYP1A2, Cyp1a2 (gene 24297) (UniProt P04799); test: NVS_ADME_rCYP1A2: NovaScreen (NVS) CYP450-related Enzyme Activity (ADME) Assay for rat CYP1A2 (AID 2283115)
# In short: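 Cell-free recombinant rat enzyme with fluorogenic substrate, read by fluorescence intensity 1 hour after dosing. Loss of signal versus acetonitrile negative control; primary screen at 10 uM in duplicate, actives followed in concentration series.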
# [9] = molecular target: Cytochrome P450 3A4 (Homo sapiens) (UniProt P08684); test: NVS_ADME_hCYP3A4: NovaScreen (NVS) CYP450-related Enzyme Activity (ADME) Assay for human CYP3A4 (AID 2283110)
# In short: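 Compounds were first screened in duplicate at 10 uM against recombinant CYP3A4 produced in insect cells, then actives were run in concentration series. Enzyme activity was measured by fluorescence after 0.33 hour, with acetonitrile as baseline.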
# [10] = molecular target: human CYP4F12, CYP4F12 (gene 66002) (UniProt Q9HCS2); test: NVS_ADME_hCYP4F12: NovaScreen (NVS) CYP450-related Enzyme Activity (ADME) Assay for human CYP4F12 (AID 2283111)
# In short: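 Cell-free fluorescence assay of recombinant human CYP4F12 activity on a specific substrate, read 0.5 h after dosing. Primary screen in duplicate at 10 uM, then concentration series for actives; loss of signal fitted against acetonitrile negative control.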
# Chain of rat CYP1A2, Cyp1a2 (gene 24297) (P04799 whole entry, looked up): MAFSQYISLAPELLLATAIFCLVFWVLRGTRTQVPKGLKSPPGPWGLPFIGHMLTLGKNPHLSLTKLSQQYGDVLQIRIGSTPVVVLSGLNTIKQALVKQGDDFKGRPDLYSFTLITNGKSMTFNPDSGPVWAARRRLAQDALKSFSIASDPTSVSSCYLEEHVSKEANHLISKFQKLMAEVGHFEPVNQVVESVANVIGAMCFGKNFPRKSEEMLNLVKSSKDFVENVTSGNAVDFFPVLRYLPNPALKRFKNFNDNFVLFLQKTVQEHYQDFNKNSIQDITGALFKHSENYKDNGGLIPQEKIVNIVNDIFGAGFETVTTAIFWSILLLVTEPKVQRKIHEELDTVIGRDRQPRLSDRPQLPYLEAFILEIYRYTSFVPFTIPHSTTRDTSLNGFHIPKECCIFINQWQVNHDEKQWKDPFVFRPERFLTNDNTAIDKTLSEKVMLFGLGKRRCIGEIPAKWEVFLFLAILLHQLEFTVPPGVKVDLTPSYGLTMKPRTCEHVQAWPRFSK
# Chain of human CYP2J2, CYP2J2 (gene 1573) (P51589 whole entry, looked up): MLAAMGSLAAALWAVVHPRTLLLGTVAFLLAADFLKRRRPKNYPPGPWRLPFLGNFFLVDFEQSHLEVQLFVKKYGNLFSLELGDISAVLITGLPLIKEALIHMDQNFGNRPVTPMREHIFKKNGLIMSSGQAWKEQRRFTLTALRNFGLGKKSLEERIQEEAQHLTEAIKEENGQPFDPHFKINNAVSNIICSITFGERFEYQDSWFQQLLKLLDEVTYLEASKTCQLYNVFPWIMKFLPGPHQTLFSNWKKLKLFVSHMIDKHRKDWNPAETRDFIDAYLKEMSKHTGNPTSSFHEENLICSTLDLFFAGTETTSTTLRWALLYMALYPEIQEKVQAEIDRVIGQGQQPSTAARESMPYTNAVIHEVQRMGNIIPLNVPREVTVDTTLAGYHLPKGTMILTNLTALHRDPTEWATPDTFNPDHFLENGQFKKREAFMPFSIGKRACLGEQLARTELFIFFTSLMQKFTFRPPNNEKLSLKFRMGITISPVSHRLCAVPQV
# Chain of Cytochrome P450 3A4 (Homo sapiens) (P08684 whole entry, looked up): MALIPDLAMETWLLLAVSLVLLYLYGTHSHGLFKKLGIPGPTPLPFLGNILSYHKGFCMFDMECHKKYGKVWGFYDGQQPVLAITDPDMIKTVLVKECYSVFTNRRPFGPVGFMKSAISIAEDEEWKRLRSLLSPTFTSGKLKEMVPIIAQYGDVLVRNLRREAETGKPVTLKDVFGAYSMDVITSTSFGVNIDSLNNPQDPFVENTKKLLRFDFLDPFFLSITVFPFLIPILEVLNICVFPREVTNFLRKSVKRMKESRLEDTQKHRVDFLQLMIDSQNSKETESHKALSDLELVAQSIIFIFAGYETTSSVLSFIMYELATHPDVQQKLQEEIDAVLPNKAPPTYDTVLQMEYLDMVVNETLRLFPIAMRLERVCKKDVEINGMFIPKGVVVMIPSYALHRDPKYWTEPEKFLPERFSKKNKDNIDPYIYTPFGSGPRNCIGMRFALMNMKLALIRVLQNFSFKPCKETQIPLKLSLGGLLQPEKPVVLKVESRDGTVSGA
# Chain of human CYP2D6, CYP2D6 (gene 1565) (P10635 whole entry, looked up): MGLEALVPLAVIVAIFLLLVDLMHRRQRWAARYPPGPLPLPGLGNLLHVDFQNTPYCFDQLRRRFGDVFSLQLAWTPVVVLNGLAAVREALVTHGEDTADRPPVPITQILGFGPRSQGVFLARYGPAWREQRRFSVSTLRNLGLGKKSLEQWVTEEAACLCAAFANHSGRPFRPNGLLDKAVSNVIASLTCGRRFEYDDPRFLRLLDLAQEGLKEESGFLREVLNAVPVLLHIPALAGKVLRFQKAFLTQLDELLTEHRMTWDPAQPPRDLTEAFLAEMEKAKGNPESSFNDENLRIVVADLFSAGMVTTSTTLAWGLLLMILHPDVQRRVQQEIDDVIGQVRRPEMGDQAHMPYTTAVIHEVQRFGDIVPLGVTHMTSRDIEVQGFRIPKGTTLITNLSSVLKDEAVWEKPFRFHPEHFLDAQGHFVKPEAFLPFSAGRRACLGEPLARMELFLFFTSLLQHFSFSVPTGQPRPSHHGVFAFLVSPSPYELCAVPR
# Chain of rat CYP2C11, Cyp2c11 (gene 29277) (P08683 whole entry, looked up): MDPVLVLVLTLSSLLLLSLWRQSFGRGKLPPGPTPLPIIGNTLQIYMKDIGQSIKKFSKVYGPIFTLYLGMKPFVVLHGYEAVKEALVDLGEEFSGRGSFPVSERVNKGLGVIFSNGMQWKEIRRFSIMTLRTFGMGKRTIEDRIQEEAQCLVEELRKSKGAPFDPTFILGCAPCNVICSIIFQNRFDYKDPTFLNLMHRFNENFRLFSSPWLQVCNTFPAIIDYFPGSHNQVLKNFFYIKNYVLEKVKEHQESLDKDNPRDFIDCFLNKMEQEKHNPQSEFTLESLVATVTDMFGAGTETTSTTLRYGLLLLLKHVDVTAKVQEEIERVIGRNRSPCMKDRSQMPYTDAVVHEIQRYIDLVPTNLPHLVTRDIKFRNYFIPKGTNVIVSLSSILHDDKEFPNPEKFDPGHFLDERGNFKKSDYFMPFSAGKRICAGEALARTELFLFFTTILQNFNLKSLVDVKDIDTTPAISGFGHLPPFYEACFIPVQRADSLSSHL
# Chain of human CYP2C9, CYP2C9 (gene 1559) (P11712 whole entry, looked up): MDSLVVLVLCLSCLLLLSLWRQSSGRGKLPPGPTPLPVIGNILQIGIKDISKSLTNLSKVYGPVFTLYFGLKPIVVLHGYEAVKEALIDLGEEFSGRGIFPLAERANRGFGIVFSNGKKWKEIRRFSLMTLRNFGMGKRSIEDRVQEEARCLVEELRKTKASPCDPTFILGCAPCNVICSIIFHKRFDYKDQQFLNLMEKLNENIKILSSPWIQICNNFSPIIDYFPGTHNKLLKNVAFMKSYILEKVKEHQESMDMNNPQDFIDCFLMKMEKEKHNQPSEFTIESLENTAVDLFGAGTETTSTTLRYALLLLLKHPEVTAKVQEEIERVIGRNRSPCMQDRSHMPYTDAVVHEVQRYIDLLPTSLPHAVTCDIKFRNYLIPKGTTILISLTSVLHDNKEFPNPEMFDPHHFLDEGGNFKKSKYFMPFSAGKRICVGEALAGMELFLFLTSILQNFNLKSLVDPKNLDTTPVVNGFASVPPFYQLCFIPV
# Chain of rat CYP2A2, Cyp2a2 (gene 24895) (P15149 whole entry, looked up): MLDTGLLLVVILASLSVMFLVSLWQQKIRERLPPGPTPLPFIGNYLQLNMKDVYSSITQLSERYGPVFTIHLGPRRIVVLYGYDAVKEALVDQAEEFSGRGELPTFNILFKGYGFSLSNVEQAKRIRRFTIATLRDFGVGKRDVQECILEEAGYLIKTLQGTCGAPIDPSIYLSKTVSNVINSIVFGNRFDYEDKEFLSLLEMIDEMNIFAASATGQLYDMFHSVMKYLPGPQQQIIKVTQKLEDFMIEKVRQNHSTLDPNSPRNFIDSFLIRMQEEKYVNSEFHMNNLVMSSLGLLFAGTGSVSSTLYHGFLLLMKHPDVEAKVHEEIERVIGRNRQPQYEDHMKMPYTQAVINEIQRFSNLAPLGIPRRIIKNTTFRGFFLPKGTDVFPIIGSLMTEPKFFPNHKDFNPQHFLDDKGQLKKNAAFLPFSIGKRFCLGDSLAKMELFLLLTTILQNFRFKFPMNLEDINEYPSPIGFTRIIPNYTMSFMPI
# Chain of rat CYP2C12, Cyp2c12 (gene 25011) (P11510 whole entry, looked up): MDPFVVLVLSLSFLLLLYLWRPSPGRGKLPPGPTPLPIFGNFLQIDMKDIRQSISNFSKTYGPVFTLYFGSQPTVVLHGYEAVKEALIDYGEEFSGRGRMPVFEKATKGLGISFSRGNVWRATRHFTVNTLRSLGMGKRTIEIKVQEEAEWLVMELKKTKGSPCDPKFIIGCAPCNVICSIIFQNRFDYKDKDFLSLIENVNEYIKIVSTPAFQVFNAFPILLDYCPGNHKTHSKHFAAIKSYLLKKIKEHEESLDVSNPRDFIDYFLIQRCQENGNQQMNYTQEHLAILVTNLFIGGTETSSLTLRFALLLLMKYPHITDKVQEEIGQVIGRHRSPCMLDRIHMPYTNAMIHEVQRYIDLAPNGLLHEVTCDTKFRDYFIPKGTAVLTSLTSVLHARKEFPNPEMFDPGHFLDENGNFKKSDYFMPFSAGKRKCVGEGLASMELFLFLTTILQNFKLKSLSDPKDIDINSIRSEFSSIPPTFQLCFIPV
# Chain of human CYP4F12, CYP4F12 (gene 66002) (Q9HCS2 whole entry, looked up): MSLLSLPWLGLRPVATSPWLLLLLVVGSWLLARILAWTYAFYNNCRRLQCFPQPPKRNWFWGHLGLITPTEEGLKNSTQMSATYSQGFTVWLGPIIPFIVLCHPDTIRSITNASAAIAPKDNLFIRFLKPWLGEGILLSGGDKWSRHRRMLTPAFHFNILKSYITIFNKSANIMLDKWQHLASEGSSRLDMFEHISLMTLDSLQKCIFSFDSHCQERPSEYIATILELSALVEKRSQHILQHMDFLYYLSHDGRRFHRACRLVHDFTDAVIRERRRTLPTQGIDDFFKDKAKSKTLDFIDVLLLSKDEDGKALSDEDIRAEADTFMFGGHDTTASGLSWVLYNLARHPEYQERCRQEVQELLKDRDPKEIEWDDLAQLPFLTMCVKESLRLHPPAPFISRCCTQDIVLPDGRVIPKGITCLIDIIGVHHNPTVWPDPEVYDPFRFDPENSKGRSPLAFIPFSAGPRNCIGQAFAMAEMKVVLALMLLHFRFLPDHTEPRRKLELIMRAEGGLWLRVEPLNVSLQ
smiles,measurement,setting,value
CCOC(=O)CC(SP(=S)(OC)OC)C(=O)OCC (stereo not given),AC50,[1],369 nM (active)
same,AC50,[2],4680 nM (active)
same,AC50,[3],0.752 µM (active)
same,AC50,[4],32 nM (active)
same,AC50,[5],2590 nM (active)
same,AC50,[6],399 nM (active)
same,AC50,[7],6050 nM (active)
CCNc1nc(Cl)nc(NCC)n1,AC50,[1],200 nM (active)
O=C(Nc1ccccc1)Nc1ccnc(Cl)c1,AC50,[1],2150 nM (active)
same,AC50,[3],2.46 µM (active)
same,outcome,[8],inactive
N#Cc1nn(-c2c(Cl)cc(C(F)(F)F)cc2Cl)c(N)c1S(=O)C(F)(F)F (stereo not given),AC50,[3],1.14 µM (active)
same,AC50,[4],751 nM (active)
N#Cc1cc(Br)c(O)c(Br)c1,outcome,[2],inactive
CC1COC(Cn2cncn2)(c2ccc(Oc3ccc(Cl)cc3)cc2Cl)O1 (stereo not given),AC50,[1],438 nM (active)
same,AC50,[3],1.34 µM (active)
same,AC50,[4],25.8 nM (active)
same,AC50,[5],127 nM (active)
same,AC50,[6],1730 nM (active)
same,AC50,[7],1080 nM (active)
COc1ccc(C(c2ccc(OC)cc2)C(Cl)(Cl)Cl)cc1,AC50,[3],10 µM (active)
same,outcome,[9],inactive
same,outcome,[10],inactive
same,AC50,[4],7000 nM (active)
same,outcome,[5],inactive
same,outcome,[6],inactive
same,outcome,[7],inactive
OC(c1ccc(Cl)cc1)(c1cncnc1)c1ccccc1Cl (stereo not given),AC50,[1],2260 nM (active)
same,AC50,[3],2.35 µM (active)
same,AC50,[9],3870 nM (active)
same,AC50,[4],136 nM (active)
same,AC50,[5],53.4 nM (active)
same,AC50,[6],6580 nM (active)
same,AC50,[7],3990 nM (active)
CCCN(CCC)c1c([N+](=O)[O-])cc(S(N)(=O)=O)cc1[N+](=O)[O-],outcome,[9],inactive
same,AC50,[4],1.34 µM (active) [middle of 4 runs]
same,outcome,[6],inactive
same,AC50,[7],3080 nM (active)
O=C(O)c1nc(Cl)ccc1Cl,outcome,[9],inactive
same,outcome,[4],inactive
C=CCC1=C(C)C(OC(=O)C2C(C=C(C)C)C2(C)C)CC1=O (stereo not given),AC50,[3],7.07 µM (active) and 14.6 µM (active) and 6.76 µM (active)
same,outcome,[3],inactive
same,outcome,[9],inactive
CC(C)Oc1cc(-n2nc(C(C)(C)C)oc2=O)c(Cl)cc1Cl,outcome,[4],inactive
C=CC1(C)OC(=O)N(c2cc(Cl)cc(Cl)c2)C1=O (stereo not given),outcome,[9],inactive
same,AC50,[4],5.01 µM (active) and 10 µM (active) and 1.87 µM (active)
N#CC(CCc1ccc(Cl)cc1)(Cn1cncn1)c1ccccc1 (stereo not given),AC50,[3],1.14 µM (active)
same,AC50,[9],4350 nM (active)
same,AC50,[4],191 nM (active)
same,AC50,[5],20 nM (active)
same,AC50,[6],267 nM (active)
same,AC50,[7],250 nM (active)
CCCCC(CC)COC(=O)c1ccccc1C(=O)OCC(CC)CCCC (stereo not given),outcome,[3],inactive
same,outcome,[4],inactive
COC(=O)N(OC)c1ccccc1COc1ccn(-c2ccc(Cl)cc2)n1,AC50,[3],1.26 µM (active)
same,AC50,[4],720 nM (active)
same,AC50,[6],809 nM (active)
CCCC1COC(Cn2cncn2)(c2ccc(Cl)cc2Cl)O1 (stereo not given),outcome,[1],inactive
same,AC50,[2],13900 nM (active)
same,AC50,[3],1.65 µM (active) and 4.57 µM (active)
same,AC50,[4],721 nM (active)
same,AC50,[5],106 nM (active) and 102 nM (active)
same,AC50,[6],1450 nM (active)
COP(=S)(OC)Oc1nc(Cl)c(Cl)cc1Cl,AC50,[4],10000 nM (active)
same,outcome,[8],inactive
CC1=C(C(=O)Nc2ccccc2)SCCO1,outcome,[8],inactive
Cc1ccc(-c2c(Cl)nc(C#N)n2S(=O)(=O)N(C)C)cc1,AC50,[3],4.54 µM (active)
same,AC50,[4],7380 nM (active)
same,outcome,[8],inactive
same,AC50,[6],6130 nM (active)
CON(C)C(=O)Nc1ccc(Cl)c(Cl)c1,outcome,[8],inactive
CN(C)C(=S)SSC(=S)N(C)C,AC50,[1],6560 nM (active)
same,AC50,[2],2150 nM (active)
same,AC50,[3],1.92 µM (active)
same,outcome,[9],inactive
same,AC50,[4],780 nM (active)
same,outcome,[8],inactive
same,AC50,[7],1980 nM (active)
CO/C=C(/C(=O)OC)c1ccccc1Oc1cc(Oc2ccccc2C#N)ncn1,outcome,[3],inactive
same,outcome,[9],inactive
same,AC50,[6],2810 nM (active)
CS/C(C)=N/OC(=O)N(C)SN(C)C(=O)O/N=C(\C)SC,AC50,[1],2790 nM (active)
same,AC50,[2],934 nM (active)
same,AC50,[3],5.64 µM (active)
same,outcome,[10],inactive
same,AC50,[4],3430 nM (active)
same,AC50,[6],3660 nM (active)
same,AC50,[7],1120 nM (active)
CCOP(=S)(OCC)SCn1c(=O)oc2cc(Cl)ccc21,outcome,[1],inactive
same,AC50,[2],2800 nM (active)
same,AC50,[3],1.8 µM (active)
same,AC50,[4],215 nM (active)
same,outcome,[8],inactive
same,AC50,[5],10000 nM (active)
same,AC50,[6],993 nM (active)
same,AC50,[7],2170 nM (active)
COC(=O)C(C)Oc1ccc(Oc2ccc(Cl)cc2Cl)cc1 (stereo not given),AC50,[4],10 µM (active) and 14.1 µM (active) and 7.91 µM (active)
C=CCC1=C(C)[C@@H](OC(=O)[C@@H]2[C@@H](C=C(C)C)C2(C)C)CC1=O,AC50,[2],10000 nM (active)
same,AC50,[3],5.73 µM (active)
same,AC50,[4],6390 nM (active)

# From PubChem BioAssay (EPA / NIEHS)
